Assay results as given in PubChem BioAssay (EPA / NIEHS).
Results filed as inconclusive are left out. The source made the active and inactive calls. Rule for the calls: active = hit-call score of the fitted dose curve at least 0.9, where 1 is the maximum; inactive = score below 0.9.

Each molecule was assayed on ABC Transporter (ABCB11), ABCB11 (gene 8647) (assay: CLD_ABCB11_24hr: CellzDirect (CLD) Gene Expression Assay for ABC Transporter (ABCB11) at 24 hours (AID 2283674)).
Protocol: CLD_24hr is a cell-based, multiplexed-readout assay that uses hepatocyte, a human liver primary cell, with measurements taken at 24 hours after chemical dosing in a 96-well plate.CLD_ABCB11_24hr is one of 16 assay component(s) measured or calculated from the CLD_24hr assay. It is designed to make measurements of mRNA induction, a form of inducible reporter, as detected with chemiluminescence signals by Quantitative Nuclease Protection Assay (qNPA) technology.Data from the assay component CLD_ABCB11_24hr was analyzed at the endpoint, CLD_ABCB11_24hr, in the positive analysis fitting direction relative to DMSO as the negative control and baseline of activity. Using a type of inducible reporter, gain-of-signal activity can be used to understand changes in the reporter gene as they relate to the gene ABCB11. Furthermore, this assay endpoint can be referred to as a primary readout. To generalize the intended target to other relatable targets, this assay endpoint is annotated to the transporter intended target family, where subfamily is ABC transporter.
Human hepatocyte cultures were treated daily for two consecutive days with fresh dosing solutions containing appropriate concentrations of the 320 ToxCast chemicals (chemical identities were blinded to CellzDirect and other ToxCast collaborators), vehicle control (0.2% DMSO), and positive control inducers as summarized in Table 1. Due to the large number of treatment groups and chemicals examined, the ToxCast chemicals were divided into two groups (spanning two independent cultures of hepatocytes from separate donor preparations (Hu778: ToxCast plates 1 and 2; Hu776: ToxCast plates 3 and 4). Each preparation of human hepatocyte cultures was treated with respective vehicle control, medium only control, set of six positive controls/reference chemicals for the five hepatic receptor pathways, and a subset of eight of the ToxCast chemicals (indoxacarb, pyrithiobac-sodium, norflurazon, cyhalofop-butyl, methomyl, thiram, acetochlor, and propiconazole). These replicate data, coupled with internal replicates designed within the blinded ToxCast chemical library, provided additional data to evaluate interindividual differences between hepatocyte preparations and their potential impact on chemical profiles.Cell morphology and integrity were evaluated using phase-contrast microscopy as an indicator of hepatocyte cell health (Tyson & Green, 1987). Cultures for each treatment group (i.e., media, vehicle [0.2% DMSO], positive control inducers [multiple concentrations], and the ToxCast chemicals [multiple concentrations]) were observed and cell morphology was assessed relative to vehicle control cultures at each harvest time point (0, 6, 24, or 48 h). […] Images were evaluated at the conclusion of the study to assess changes in cell integrity and account for the effects of chemical exposure on uncharacteristic changes in concentration-dependent gene expression profiles. The results from these determinations of apparent cytotoxicity were annotated (yes/no) alongside the corresponding qNPA data for reference.At the conclusion of each treatment period, hepatocyte cultures (96-well) were washed with 1 volume of HBSS, lysed by addition of 25 ul ArrayPlate lysis buffer (HTG, Tucson, AZ), and 70 ul/well of Denaturation Oil, denatured by incubation at 95C for 10 min, and frozen at approximately -70C until analysis by nuclease protection assay (qNPA) (Roberts et al., 2007). For qNPA analysis, cell lysates were thawed at 50C for approximately 30 min, qNPA probes were added, and samples were incubated at 95C for 10 min to begin the detection process by denaturing the target RNA, dissociating the duplexes and secondary structure hybridization. At the conclusion of the hybridization period, S1 nuclease reagent was added to each sample to digest all nonprotected nucleotides at 50C for 60-90 min. […]
For `CCc1ccc(C(=O)NN(C(=O)c2cc(C)cc(C)c2)C(C)(C)C)cc1`, the outcome was “inactive”.
`OCCOc1ccccc1` was tested, and the outcome was “inactive”.
With `O=S1OCC2C(CO1)C1(Cl)C(Cl)=C(Cl)C2(Cl)C1(Cl)Cl` (stereo unspecified) the outcome was “inactive”.
`N#Cc1c(Cl)c(Cl)c(Cl)c(C#N)c1Cl` was tested, and the outcome was “inactive”.
`O=C(NC(=O)c1c(F)cccc1F)Nc1ccc(OC(F)(F)C(F)OC(F)(F)F)c(Cl)c1` (stereo unspecified) was tested, and the outcome was “inactive”.
In the case of `Clc1ccccc1-c1nnc(-c2ccccc2Cl)nn1`, the outcome is reported as “inactive”.
With `C#CCN1C(=O)COc2cc(F)c(N3C(=O)C4=C(CCCC4)C3=O)cc21` the outcome was “inactive”.
In the case of `COc1nn(CSP(=S)(OC)OC)c(=O)s1`, the outcome is reported as “inactive”.
In the case of `COC(=O)c1ccccc1S(=O)(=O)NC(=O)Nc1nc(C)nc(OC)n1`, the outcome is reported as “inactive”.
For `COP(=S)(OC)Oc1ccc([N+](=O)[O-])cc1`, the outcome was “inactive”.
`CCOc1nc(NC)nc(NC(=O)NS(=O)(=O)c2ccccc2C(=O)OC)n1` was tested, and the outcome was “inactive”.
`Cc1cc(C)nc(NC(=O)NS(=O)(=O)c2ccccc2C(=O)OC2COC2)n1` was tested, and the outcome was “inactive”.
In the case of `CCS(=O)(=O)c1cccnc1S(=O)(=O)NC(=O)Nc1nc(OC)cc(OC)n1`, the outcome is reported as “inactive”.
In the case of `O=[N+]([O-])/N=C1\NCCN1Cc1ccc(Cl)nc1`, the outcome is reported as “inactive”.
With `CNC(=O)/C=C(\C)OP(=O)(OC)OC` the outcome was “inactive”.
In the case of `O=C1c2ccccc2C(=O)N1SC(Cl)(Cl)Cl`, the outcome is reported as “inactive”.
With `COC(=O)c1ccccc1S(=O)(=O)NC(=O)N(C)c1nc(C)nc(OC)n1` the outcome was “inactive”.
For `CC[C@H](C)[C@H]1O[C@]2(C=C[C@@H]1C)C[C@@H]1C[C@@H](C/C=C(\C)[C@@H](O[C@H]3C[C@H](OC)[C@@H](O[C@H]4C[C@H](OC)[C@@H](O)[C@H](C)O4)[C@H](C)O3)[C@@H](C)/C=C/C=C3\CO[C@@H]4[C@H](O)C(C)=C[C@@H](C(=O)O1)[C@]34O)O2` (tested in a mixture with another compound), the AC50 was 467 nM (active).
For `CCOCN(C(=O)CCl)c1c(C)cccc1CC`, the outcome was “inactive”.
With `N#CN` the outcome was “inactive”.
For `[2H]C1([2H])[n+]2ccccc2-c2cccc[n+]2C1([2H])[2H]`, the outcome was “inactive”.
